Source: the antibiotic and cytotoxicity screens of Wong et al. (2023)
The campaign covered roughly 39,000 compounds. About 3,300 (8.5%) were called active. The sample holds actives, similar compounds and a random draw of the others, so the mix is not that of the screen.

These molecules were tested on HepG2 (assay: cytotoxicity call (relative viability < 0.9)). Conditions: 10 µM.

Structure (SMILES) | cytotoxicity call
COc1ccccc1C(=O)Nc1ccc2c(c1)C(=O)N(C)[C@@H]1CC[C@H](CC(=O)NCCc3ccncc3)O[C@H]1CO2 | inactive
CC(=O)Nc1ncc(CN2CCOCC2)s1 | inactive
C[C@@H]1CCCCO[C@H](CN(C)Cc2ccc3c(c2)OCO3)[C@@H](C)CN([C@@H](C)CO)C(=O)c2cc(NC(=O)Nc3ccc(F)cc3)ccc2O1 | active
COc1cccc(C#Cc2ccc3c(c2)O[C@@H](CN(C)C(C)=O)[C@H](C)CN([C@@H](C)CO)S3(=O)=O)c1 | inactive
CN1C(=O)c2cc(NC(=O)c3cccs3)ccc2OC[C@H]2O[C@H](CC(=O)NCCN3CCCCC3)CC[C@H]21 | inactive
C[C@@H]1CN([C@H](C)CO)C(=O)c2cc(NC(=O)Nc3ccc(C(F)(F)F)cc3)ccc2O[C@H]1CN(C)CC1CCCCC1 | active
Cc1noc(C)c1S(=O)(=O)Nc1ccc2c(c1)CC(=O)N([C@@H](C)CO)C[C@@H](C)[C@@H](CN(C)Cc1ccncc1)O2 | inactive
C[C@H]1CN([C@@H](C)CO)C(=O)Cc2cc(NC(=O)Nc3ccccc3)ccc2O[C@H]1CN(C)Cc1ccc(Cl)c(Cl)c1 | active
Cc1ccc(S(=O)(=O)N(C)C[C@H]2Oc3c(NC(=O)c4ccncc4)cccc3C(=O)N([C@@H](C)CO)C[C@@H]2C)cc1 | inactive
CC(C)Cc1ccc([C@@H](C)C(=O)Nc2ccc(Cl)cc2)cc1 | active
C[C@@H]1CN([C@H](C)CO)C(=O)c2cc(NC(=O)Nc3cccc4ccccc34)ccc2O[C@@H](C)CCCCO[C@@H]1CN(C)CC1CCCCC1 | active
C[C@H]1CN([C@@H](C)CO)C(=O)c2cccc(NC(=O)C3CC3)c2O[C@H]1CN(C)Cc1ccc(-c2ccccc2)cc1 | inactive
C[C@@H]1CN([C@H](C)CO)C(=O)Cc2cc(NC(=O)CCC(F)(F)F)ccc2O[C@@H]1CN(C)Cc1ccc(C(F)(F)F)cc1 | inactive
CCC(=O)N[C@H]1CC[C@@H](CC(=O)OC)O[C@H]1CO | inactive
C=CCC[C@H](Cc1ccc(F)cc1)C(=O)O[C@H](CNC(=O)[C@H](CC=C)CC(=O)N(CCO)Cc1ccccc1)c1ccccc1 | inactive
c1ccc(NC2CCCCC2)nc1 | inactive
COCC#Cc1ccc2c(c1)O[C@H](CN(C)S(=O)(=O)c1ccc(OC)cc1)[C@@H](C)CN([C@H](C)CO)S2(=O)=O | inactive
CN(C)CC#Cc1ccc([C@@H]2[C@@H](CO)N3CCCCN(C(=O)CN(C)C)C[C@@H]23)cc1 | inactive
C[C@H](CO)N1C[C@H](C)[C@@H](CN(C)S(=O)(=O)c2ccc(Cl)cc2)OCc2cnnn2CCCC1=O | inactive
COc1ccc(S(=O)(=O)N(C)C[C@@H]2OCCCC[C@@H](C)Oc3ccc(NC(=O)Nc4ccc(F)cc4)cc3C(=O)N([C@@H](C)CO)C[C@H]2C)cc1 | inactive
C[C@H](CO)N1C[C@H](C)[C@@H](CN(C)C(=O)Nc2cccc3ccccc23)OCCCC[C@H](C)Oc2ccc(NC(=O)Nc3ccccc3)cc2C1=O | inactive

Structure (SMILES) | cytotoxicity call
NCCc1nc(-c2ccccc2)cs1 | inactive
CC(=O)OCCn1c(=O)[nH]c(=O)c2nsnc21 | inactive
C[C@@H]1CN([C@H](C)CO)C(=O)c2cc(NC(=O)C3CCCCC3)ccc2O[C@@H](C)CCCCO[C@@H]1CN(C)Cc1ccc(Cl)c(Cl)c1 | inactive
C[C@H]1CCCCO[C@H](CN(C)Cc2ccc3c(c2)OCO3)[C@@H](C)CN([C@@H](C)CO)C(=O)c2cc(NC(=O)Nc3ccc4c(c3)OCO4)ccc2O1 | inactive
C[C@@H]1CCCCO[C@H](CN(C)Cc2ccc(Cl)c(Cl)c2)[C@@H](C)CN([C@H](C)CO)C(=O)c2cc(NS(=O)(=O)c3ccccc3)ccc2O1 | inactive
Nc1nnc(-c2ccno2)o1 | inactive
O=C1OCCN/C1=C/C(=O)c1ccccc1 | active
COc1ccc2c3c(n(c2c1)C)[C@@H](CO)N(C[C@]13CCN(CC1)Cc1ccccc1F)C(=O)Nc1ccc(cc1)F | active
C[C@@H]1CN([C@@H](C)CO)C(=O)Cc2cc(NC(=O)CCC(F)(F)F)ccc2O[C@@H]1CN(C)S(=O)(=O)c1ccccc1 | active
COc1ccc(CN(C)C[C@@H]2Oc3ccc(NC(=O)Nc4cccc5ccccc45)cc3C(=O)N([C@@H](C)CO)C[C@H]2C)cc1 | inactive
O=C(O)c1ccc(O)cc1O | inactive
C[C@H](CO)N1C[C@H](C)[C@@H](CN(C)S(C)(=O)=O)Oc2ccc(NS(=O)(=O)c3ccc(F)cc3)cc2C1=O | inactive
COc1ccc(CN(C)C[C@H]2OCCCC[C@@H](C)Oc3ccc(NC(=O)Nc4ccc(OC)cc4)cc3C(=O)N([C@@H](C)CO)C[C@@H]2C)cc1 | inactive
COc1ccc(S(=O)(=O)N(C)C[C@H]2Oc3ccc(NC(=O)c4ccncc4)cc3C(=O)N([C@@H](C)CO)C[C@@H]2C)cc1 | inactive
Cc1ccc(S(=O)(=O)Nc2ccc3c(c2)CC(=O)N([C@@H](C)CO)C[C@@H](C)[C@@H](CN(C)Cc2ccc(C(F)(F)F)cc2)O3)cc1 | active
C[C@@H]1CN([C@@H](C)CO)C(=O)c2cc(NC(=O)c3ccncc3)ccc2O[C@@H](C)CCCCO[C@@H]1CN(C)C(=O)NC1CCCCC1 | active
COc1ccc(S(=O)(=O)Nc2ccc3c(c2)CC(=O)N([C@@H](C)CO)C[C@@H](C)[C@@H](CN(C)S(=O)(=O)c2ccccc2)O3)cc1 | inactive
Cn1nccc1NC(=O)/C=C/C(=O)O | inactive
C[C@@H]1CN([C@H](C)CO)C(=O)CCCn2nncc2CO[C@H]1CN(C)S(=O)(=O)c1ccccc1C#N | inactive
Cc1c(NC(C)C)c(=O)n(-c2ccccc2)n1C.Cl | inactive
CC(C)(C)OC(=O)CC[C@@]12N=C(c3ccc(OCCCO)cc3)O[C@@H]1c1ccccc1CN(C(=O)c1ccccc1)C2=O | active
